Experimental findings from PubChem BioAssay (NCATS) are described below.

Results filed as inconclusive are left out. Entries that show only a call come without a potency. Calls of active or inactive are those of the source. Calls come from the whole dose curve; as a rule, active = well fitted cell-killing curve with a large enough effect; inconclusive = small, poorly fitted or top-dose-only effect, or effect the other way; inactive = flat fitted curve, though single readings scatter.
Potency is the fitted concentration of half-maximal effect.

One assay deals with HeLa. Nature of the assay: Primary qHTS to identify gynecologic anti-cancer compounds using libraries of approved drugs and bioactive compounds (AID 1345084). Note: nearly all actives have a fitted effect of over 55% in size. Conditions: Gynecologic cancer cell panel viability, ATPlite luminescence, 48 h; series mostly up to 57.5 µM. A digest of the protocol: (§1)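 Cell viability after 48 h drug treatment, ATPlite luminescence readout; five doses.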
For orientation: Quantitative high-throughput screening tests each substance at several concentrations.
Consider `CC(C)=C[C@@H]1[C@@H](C(=O)OCc2coc(Cc3ccccc3)c2)C1(C)C`, for which the Potency result is “inactive”.

Take `CCN(CC)C(C)C(=O)c1ccccc1` (stereo not given): the Potency entry is “inactive”.

With `Nc1ccc(Cl)cc1C(=O)c1ccccc1F`, the Potency entry was “inactive”.

Consider `COc1ccc(C(=O)N2CCCC2=O)cc1`, for which the Potency result was “inactive”.

Regarding `CC(C)C(Br)C(=O)NC(N)=O` (stereo not given), the Potency entry is “inactive”.

For `C#C[C@]1(O)CC[C@H]2[C@@H]3CCC4=CC(=O)CCC4=C3C=C[C@@]21CC`, the Potency entry was “inactive”.

For `CC(CC(C(N)=O)(c1ccccc1)c1ccccc1)N(C)C` (stereo not given), the Potency entry was “inactive”.

In the case of `C#C[C@]1(O)C=C[C@H]2[C@@H]3CCC4=CC(=O)CC[C@@H]4[C@H]3CC[C@@]21CC`, the Potency is 12.6 µM (active).

For the molecule `C[C@@H]1CC[C@H]2[C@@H](C)C(=O)O[C@@H]3O[C@@]4(C)CC[C@@H]1[C@]32OO4`, the Potency result is “inactive”.

Turning to `CNC(C)Cc1ccccc1OC` (stereo not given), the Potency result is “inactive”.

In the case of `CC(Cc1ccccc1)NCc1ccccc1Cl` (stereo not given), the Potency entry was “inactive”.

Consider `Nc1ccccc1C(=O)OCC(O)CO` (stereo not given), for which the Potency entry is “inactive”.

Consider `CC(C)NCC(O)c1ccc(N)c(C#N)c1` (stereo not given), for which the Potency result was “inactive”.

For the molecule `Sc1ccccc1Cl`, the Potency entry was “inactive”.

On to `CCN(CC)CCOC(=O)C(C)(c1ccccc1)c1ccccc1`, for which the Potency result is “inactive”.

For the molecule `COc1ccc2[nH]cc(CCN(C(C)C)C(C)C)c2c1`, the Potency result was “inactive”.

In the case of `COc1cc(CC#N)cc(OC)c1OC`, the Potency entry was “inactive”.

For `O=C(CBr)Nc1ccc(Cl)cc1C(=O)c1ccccc1F`, the Potency result is “inactive”.

`COP(=S)(OC)Oc1ccc(S(N)(=O)=O)cc1`: the Potency entry is “inactive”.

As for `C[N+](C)(C)CCOC(=O)C(O)(c1ccccc1)c1ccccc1`, the Potency entry is “inactive”.

On to `ClCCCN1CCN(c2cccc(Cl)c2)CC1`, for which the Potency result is “inactive”.

In the case of `CCc1ccc(C2CCNCC2)cc1`, the Potency result is “inactive”.

As to `CCC1(c2ccccc2)CCC(=O)NC1=O` (stereo not given), the Potency result was “inactive”.

`CN(C)C(=O)Oc1cc(OC(=O)N(C)C)cc(C(O)CNC(C)(C)C)c1` (stereo not given): the Potency result is “inactive”.

As to `Oc1ccc([C@H]2CNCc3c2ccc(O)c3O)cc1O`, the Potency entry was “inactive”.

Consider `CCOC(=O)C(c1c(O)c2ccccc2oc1=O)c1c(O)c2ccccc2oc1=O`, for which the Potency result is “inactive”.

Consider `ClCc1cccc(Cl)c1`, for which the Potency entry was “inactive”.

As for `OC(c1ccccc1)(c1ccccc1)C1CCNCC1`, the Potency entry is “inactive”.

As for `CCOC(=O)C1(c2ccccc2)CCN(CCc2ccc(N)cc2)CC1`, the Potency entry is “inactive”.

In the case of `CCOC(=O)NC(O)C(Cl)(Cl)Cl` (stereo not given), the Potency result was “inactive”.

For the molecule `C[C@H]1CNCCc2ccc(Cl)cc21`, the Potency result was “inactive”.

As for `COP(=O)(OC)OC=C(Cl)Cl`, the Potency entry is “inactive”.

As for `CC(C)(C)OC(=O)c1ncn2c1[C@@H]1CCCN1C(=O)c1c(Br)cccc1-2`, the Potency entry is “inactive”.

As for `NC(=O)OCCCc1ccccc1`, the Potency entry is “inactive”.

`C[C@]12CC[C@H](O)CC1=CC[C@@H]1[C@@H]2CC[C@]2(C)C(=O)CC[C@@H]12`: the Potency was 14.1 µM (active).

Consider `OC(O)C(Cl)(Cl)Cl`, for which the Potency result was “inactive”.

As to `CCCCC1C(=O)NC(=O)N(C2CCCCC2)C1=O` (stereo not given), the Potency entry is “inactive”.

Regarding `CN1C[C@@H](NS(=O)(=O)N(C)C)C[C@@H]2c3cccc4c3c(cn4C)C[C@H]21`, the Potency result is “inactive”.

Turning to `CC(Cc1ccccc1)NCCCCl` (stereo not given), the Potency entry was “inactive”.

Turning to `C[C@]12CC[C@H]3[C@@H](CCC4=CC(=O)CC[C@@H]43)[C@@H]1CC[C@@H]2O`, the Potency is 2.24 µM (active).

A further assay has as its system Hek293T. Described as above. Conditions: Gynecologic cancer cell panel viability, ATPlite luminescence, 48 h, control line for the selectivity index; series mostly up to 57.5 µM. In a few lines:
as §1
With `CC(C)=C[C@@H]1[C@@H](C(=O)OCc2coc(Cc3ccccc3)c2)C1(C)C`, the Potency entry was “inactive”.

Turning to `CCN(CC)C(C)C(=O)c1ccccc1` (stereo not given), the Potency entry is “inactive”.

For the molecule `Nc1ccc(Cl)cc1C(=O)c1ccccc1F`, the Potency entry is “inactive”.

In the case of `COc1ccc(C(=O)N2CCCC2=O)cc1`, the Potency entry is “inactive”.

As for `CC(C)C(Br)C(=O)NC(N)=O` (stereo not given), the Potency result was “inactive”.

For the molecule `C#C[C@]1(O)CC[C@H]2[C@@H]3CCC4=CC(=O)CCC4=C3C=C[C@@]21CC`, the Potency result is “inactive”.

Turning to `CC(CC(C(N)=O)(c1ccccc1)c1ccccc1)N(C)C` (stereo not given), the Potency entry was “inactive”.

With `C#C[C@]1(O)C=C[C@H]2[C@@H]3CCC4=CC(=O)CC[C@@H]4[C@H]3CC[C@@]21CC`, the Potency entry is “inactive”.

For `C[C@@H]1CC[C@H]2[C@@H](C)C(=O)O[C@@H]3O[C@@]4(C)CC[C@@H]1[C@]32OO4`, the Potency result was “inactive”.

`CNC(C)Cc1ccccc1OC` (stereo not given): the Potency result is “inactive”.

For `CC(Cc1ccccc1)NCc1ccccc1Cl` (stereo not given), the Potency result is “inactive”.

With `Nc1ccccc1C(=O)OCC(O)CO` (stereo not given), the Potency result is “inactive”.

On to `CC(C)NCC(O)c1ccc(N)c(C#N)c1` (stereo not given), for which the Potency entry was “inactive”.

For `Sc1ccccc1Cl`, the Potency result was “inactive”.

For the molecule `CCN(CC)CCOC(=O)C(C)(c1ccccc1)c1ccccc1`, the Potency entry was “inactive”.

As for `COc1ccc2[nH]cc(CCN(C(C)C)C(C)C)c2c1`, the Potency result was “inactive”.

For the molecule `COc1cc(CC#N)cc(OC)c1OC`, the Potency result is “inactive”.

As to `O=C(CBr)Nc1ccc(Cl)cc1C(=O)c1ccccc1F`, the Potency result was “inactive”.

As for `COP(=S)(OC)Oc1ccc(S(N)(=O)=O)cc1`, the Potency result was “inactive”.

Consider `C[N+](C)(C)CCOC(=O)C(O)(c1ccccc1)c1ccccc1`, for which the Potency entry is “inactive”.

Turning to `ClCCCN1CCN(c2cccc(Cl)c2)CC1`, the Potency result was “inactive”.

In the case of `CCc1ccc(C2CCNCC2)cc1`, the Potency result was “inactive”.

In the case of `CCC1(c2ccccc2)CCC(=O)NC1=O` (stereo not given), the Potency entry was “inactive”.

Turning to `CN(C)C(=O)Oc1cc(OC(=O)N(C)C)cc(C(O)CNC(C)(C)C)c1` (stereo not given), the Potency result was “inactive”.

As for `Oc1ccc([C@H]2CNCc3c2ccc(O)c3O)cc1O`, the Potency result is “inactive”.

Consider `CCOC(=O)C(c1c(O)c2ccccc2oc1=O)c1c(O)c2ccccc2oc1=O`, for which the Potency result was “inactive”.

Consider `ClCc1cccc(Cl)c1`, for which the Potency entry was “inactive”.

Take `OC(c1ccccc1)(c1ccccc1)C1CCNCC1`: the Potency result was “inactive”.

On to `CCOC(=O)C1(c2ccccc2)CCN(CCc2ccc(N)cc2)CC1`, for which the Potency entry was “inactive”.

For `CCOC(=O)NC(O)C(Cl)(Cl)Cl` (stereo not given), the Potency result is “inactive”.

Regarding `C[C@H]1CNCCc2ccc(Cl)cc21`, the Potency result was “inactive”.

For `COP(=O)(OC)OC=C(Cl)Cl`, the Potency entry was “inactive”.

Consider `CC(C)(C)OC(=O)c1ncn2c1[C@@H]1CCCN1C(=O)c1c(Br)cccc1-2`, for which the Potency entry is “inactive”.

Turning to `NC(=O)OCCCc1ccccc1`, the Potency entry is “inactive”.

Consider `C[C@]12CC[C@H](O)CC1=CC[C@@H]1[C@@H]2CC[C@]2(C)C(=O)CC[C@@H]12`, for which the Potency result is “inactive”.

Regarding `OC(O)C(Cl)(Cl)Cl`, the Potency entry is “inactive”.

Turning to `CCCCC1C(=O)NC(=O)N(C2CCCCC2)C1=O` (stereo not given), the Potency entry was “inactive”.

Consider `CN1C[C@@H](NS(=O)(=O)N(C)C)C[C@@H]2c3cccc4c3c(cn4C)C[C@H]21`, for which the Potency entry was “inactive”.

In the case of `CC(Cc1ccccc1)NCCCCl` (stereo not given), the Potency entry is “inactive”.

Regarding `C[C@]12CC[C@H]3[C@@H](CCC4=CC(=O)CC[C@@H]43)[C@@H]1CC[C@@H]2O`, the Potency result was “inactive”.
